In PubChem BioAssay (Tox21) one finds Potency, outcome and activity change, positive = activation data, which are given here for eight compounds.

A short description of assay [1]: qHTS assay to identify small molecule antagonists of the estrogen related receptor (ERR) signaling pathway from Tox21 library - cell viability counter screen (AID 1224834). Also: nearly all actives have a fitted effect of over 30% in size. An outline of the steps: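 Seeded ERR cells were rested 6 h at 37 C/5% CO2 before compounds, positive and negative controls or DMSO were added. Incubation continued for 17.5 h, and viability was then quantified by CellTiter-Fluor fluorescence.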
Background: In qHTS, concentration-response curves come from the screen itself.

The target in assay [2] is Luciferin 4-monooxygenase (Photinus pyralis) (UniProt P08659). Put plainly: qHTS assay to identify small molecule inhibitors of firefly luciferase (AID 1224835). Also: nearly all actives have a fitted effect of over 25% in size. Also: potency is read from the fitted curve at half-maximal effect. An outline of the steps: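 Biochemical qHTS: compounds run as interplate titrations against purified firefly enzyme, with D-luciferin and ATP each at its KM concentration. Light output recorded by CCD imaging.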
Sequence of Luciferin 4-monooxygenase (Photinus pyralis) (P08659 whole entry, looked up): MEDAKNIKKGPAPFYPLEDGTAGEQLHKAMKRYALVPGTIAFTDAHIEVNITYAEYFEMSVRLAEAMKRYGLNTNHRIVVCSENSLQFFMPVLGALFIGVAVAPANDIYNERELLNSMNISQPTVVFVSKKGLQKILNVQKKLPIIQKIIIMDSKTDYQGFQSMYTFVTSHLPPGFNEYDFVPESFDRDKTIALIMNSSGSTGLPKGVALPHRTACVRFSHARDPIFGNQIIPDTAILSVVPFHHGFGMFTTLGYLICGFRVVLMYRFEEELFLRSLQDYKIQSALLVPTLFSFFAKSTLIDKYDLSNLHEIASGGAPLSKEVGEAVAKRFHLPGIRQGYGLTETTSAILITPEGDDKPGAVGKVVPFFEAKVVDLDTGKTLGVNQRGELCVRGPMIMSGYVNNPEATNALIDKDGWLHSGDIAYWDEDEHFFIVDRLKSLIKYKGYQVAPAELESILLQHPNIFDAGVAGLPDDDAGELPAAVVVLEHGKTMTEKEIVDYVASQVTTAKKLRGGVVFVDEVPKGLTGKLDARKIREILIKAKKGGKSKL

Assay [3] can be described thus: qHTS assay to identify small molecule agonists of the constitutive androstane receptor (CAR) signaling pathway - cell viability counter screen (AID 1224836). Also: nearly all actives have a fitted effect of over 45% in size. An outline of the steps:
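Multiplexed viability check: HepG2-CYP2B6-hCAR cells, 15-point compound dosing, 0.75 uM PK11195 final, 23 h at 37 C, CellTiter-Fluor fluorescence.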

Assay [4] can be described thus: qHTS assay to identify small molecule antagonists of the constitutive androstane receptor (CAR) signaling pathway - cell viability counter screen (AID 1224837). Also: nearly all actives have a fitted effect of over 45% in size. An outline of the steps: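 To flag cytotoxic false antagonists, HepG2 hCAR/CYP2B6-2.2kb cells were treated 23 hr with 15-concentration compound series and 50 nM CITCO at 37 C/5% CO2; CellTiter-Fluor fluorescence was the measured end point.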

Assay [5] is described as follows: qHTS assay to identify small molecule antagonists of the estrogen related receptor signaling pathway with the pleiotropic PPARgamma coactivator (PGC) from Tox21 10K library - cell viability counter screen (AID 1224840; active = well fitted cell-killing curve with a large enough effect in the repeat runs, not every such curve was filed as active; also: nearly all actives have a fitted effect of over 40% in size). An outline of the steps: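 Seeded PGC/ERR cells (2,000/well, 6 h, 37 C/5% CO2) get compound by pin tool; 17.5 h incubation at 37 C; CellTiter-Fluor added, 30 min, fluorescence measured.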

The target in assay [6] is Thyrotropin receptor (Homo sapiens) (UniProt P16473). Put plainly: qHTS assay to identify small molecule agonists of the thyroid stimulating hormone receptor (TSHR) signaling pathway (AID 1224843; calls by dose curve; also: nearly all actives have a fitted effect of over 45% in size). In short, it runs like this: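 Agonist-mode screen: TSHR HEK293 cells received test chemicals for half an hour at room temperature, then HTRF cAMP detection reagents for one hour prior to fluorescence measurement. Each chemical ran as a 15-concentration series, triplicated.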
Sequence of Thyrotropin receptor (Homo sapiens) (P16473 whole entry, looked up): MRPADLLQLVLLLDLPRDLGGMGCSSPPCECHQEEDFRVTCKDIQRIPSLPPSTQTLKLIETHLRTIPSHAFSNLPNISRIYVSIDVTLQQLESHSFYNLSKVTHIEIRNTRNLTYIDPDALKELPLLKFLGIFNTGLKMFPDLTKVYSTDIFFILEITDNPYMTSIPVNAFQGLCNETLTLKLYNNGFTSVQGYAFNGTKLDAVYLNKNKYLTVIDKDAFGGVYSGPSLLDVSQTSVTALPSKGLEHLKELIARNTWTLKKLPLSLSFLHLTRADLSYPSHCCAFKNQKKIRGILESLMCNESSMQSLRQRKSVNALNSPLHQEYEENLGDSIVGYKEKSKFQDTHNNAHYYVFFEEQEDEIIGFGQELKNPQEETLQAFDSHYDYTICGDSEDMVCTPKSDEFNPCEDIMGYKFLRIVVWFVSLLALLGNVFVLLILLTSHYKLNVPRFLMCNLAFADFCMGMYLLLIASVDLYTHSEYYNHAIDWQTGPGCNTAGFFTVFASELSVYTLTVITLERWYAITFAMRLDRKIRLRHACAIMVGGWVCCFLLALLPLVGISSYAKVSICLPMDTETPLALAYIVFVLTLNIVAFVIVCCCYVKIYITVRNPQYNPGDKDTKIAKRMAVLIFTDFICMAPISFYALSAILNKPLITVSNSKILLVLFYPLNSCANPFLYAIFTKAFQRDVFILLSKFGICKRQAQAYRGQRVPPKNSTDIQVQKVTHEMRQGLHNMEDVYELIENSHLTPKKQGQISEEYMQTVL

Assay [7] can be described thus: qHTS assay to identify small molecule agonists of the hypoxia (HIF-1) signaling pathway - cell viability counter screen (AID 1224844; calls by dose curve; also: nearly all actives have a fitted effect of over 50% in size). An outline of the steps:
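HRE-bla ME-180; 0.5% dFBS; cpd 17 h, 37C, 5% CO2; CellTiter-Glo lum., 30 min RT, post-FRET read, same wells.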

Assay [8] in a line: qHTS assay to identify small molecule agonists of H2AX (AID 1224845; active = well fitted activation curve with a large enough effect in the signal ratio in the repeat runs, not every such curve was filed as active; the % refers to the signal ratio). In short, it runs like this: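 Wild-type CHO-K1 cells, plated overnight, exposed 3hr at 37C to 15 concentrations (0.76% DMSO final). Lysed, then HTRF anti-pH2AX (S139) cryptate and anti-H2AX-d2 antibodies, 24 hr room temperature; 665/620 nm emission read.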
The nature of assay [9]: qHTS assay to identify small molecule agonists of H2AX - cell viability counter screen (AID 1224847; calls by dose curve; also: top concentration of the series differs between compounds; nearly all actives have a fitted effect of over 30% in size). In short, it runs like this:
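After overnight plating of 1000 CHO-K1 cells per well, a 15-concentration compound series was applied for 3 hr at 37C. Luminescence from CellTiter-Glo, read following 30 min at room temperature, reflected cell viability.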

Assay [10] can be described thus: qHTS RealTime-Glo MT Cell Viability Assay in HepG2 cells - 24 hour (AID 1224867). Also: nearly all actives have a fitted effect of over 50% in size. In short, it runs like this:
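Cells + NanoLuc/prosubstrate dispensed (600 cells/well) → 5 h at 37 C/5% CO2 → compounds in DMSO transferred → 40 h incubation at 37 C, luminescence read at 0, 8, 16, 24, 32, 40 h.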

Assay [11] in a line: qHTS RealTime-Glo MT Cell Viability Assay in HEK293 cells - 32 hour (AID 1224868). Also: top concentration of the series differs between compounds; nearly all actives have a fitted effect of over 50% in size. An outline of the steps: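 Tox21 10K qHTS, HEK293, 600 cells/well, RealTime-Glo reagent co-dispensed with cells; 5 h preincubation, compound by pintool, 37 C, luminescence at 0–40 h.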
The target in assay [12] is Nuclear receptor subfamily 1 group I member 3 (Homo sapiens) (UniProt Q14994). Nature of the assay: qHTS assay to identify small molecule agonists of the constitutive androstane receptor (CAR) signaling pathway (AID 1224839).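 Also: HepG2 cells stably carrying human CAR and a CYP2B6 luciferase reporter; nearly all actives have a fitted effect of over 15% in size.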 An outline of the steps:
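Using human hepatoma HepG2 cells engineered with hCAR and a CYP2B6-2.2kb reporter, 15-concentration compound series were incubated 24 h alongside PK11195 at 0.75 uM final, with luminescence quantified afterwards.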

A short description of assay [13]: A CellTox Green Cytotoxicity Assay to monitor cytotoxicity in HEK293 cells - 0 hour (AID 1224869). Also: nearly all actives have a fitted effect of over 50% in size. An outline of the steps: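 Tox21 screen in HEK293: membrane-impermeant cyanine dye fluoresces on binding dead-cell DNA; compound pinned 5 h post-seeding, plates held at 37 C, signal read repeatedly through 40 h.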
Assay [14] is described as follows: qHTS assay to identify small molecule antagonists of the estrogen related receptor signaling pathway with the pleiotropic PPARgamma coactivator (PGC) from Tox21 10K library (AID 1224841; call rule not given here). An outline of the steps:
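Test chemicals dissolved in DMSO were applied to pre-incubated (6 h) PGC/ERR cells at 2,000 cells/well for an 18 h, 37 C treatment; reporter luminescence was then read using One-Glo.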

Assay [15] in a line: qHTS assay to identify small molecule agonists of the estrogen related receptor signaling pathway with the pleiotropic PPARgamma coactivator (PGC) from Tox21 10K library (AID 1224842). Also: nearly all actives have a fitted effect of over 15% in size. An outline of the steps:
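PGC/ERR reporter cell line, 2,000 cells per well, incubated 6 h at 37 C before 23 nL compound in DMSO was added. After 18 h at 37 C, One-Glo luminescence read following 30 min at room temperature.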

The nature of assay [16]: qHTS assay to identify small molecule agonists of the hypoxia (HIF-1) signaling pathway (AID 1224846; active = well fitted activation curve with a large enough effect in the signal ratio in the repeat runs, not every such curve was filed as active; the % refers to the signal ratio). In short, it runs like this: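 Reporter induction in HRE-bla ME-180 cells is taken as agonism: cells sit 5 hrs after plating, receive compounds or DMSO only, incubate 17 hrs at 37C under 5% CO2, and are loaded with CCF4-AM for beta-lactamase FRET measurement.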
Assay [17] can be described thus: qHTS assay to identify small molecule antagonists of the estrogen related receptor (ERR) signaling pathway from Tox21 library (AID 1224848). Also: nearly all actives have a fitted effect of over 50% in size. An outline of the steps:
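Quantitative high-throughput format: ERR reporter cells (2,000/well) pre-incubated 6 h, treated 18 h at 37 C with compounds in DMSO alongside positive and negative controls, then read by ONE-Glo luminescence.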

Assay [18] can be described thus: qHTS assay to identify small molecule agonists of the estrogen related receptor (ERR) signaling pathway from Tox21 library (AID 1224849; calls by dose curve; also: nearly all actives have a fitted effect of over 15% in size). To be noted: ERR reporter cell line, ONE-Glo luciferase, 18 h; at 42.5 µM (top of the series). An outline of the steps:
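Tox21 compounds tested for ERR agonism in an NTP reporter cell line: 18 h treatment at 37 C, then ONE-Glo luminescence.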

Assay [19] has as its target Nuclear receptor subfamily 1 group I member 3 (Homo sapiens) (UniProt Q14994). Put plainly: qHTS assay to identify small molecule antagonists of the constitutive androstane receptor (CAR) signaling pathway (AID 1224838).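 Also: HepG2 cells stably expressing hCAR with CYP2B6 luciferase reporter stimulated by CITCO; nearly all actives have a fitted effect of over 40% in size.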 An outline of the steps: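 Human hepatoma HepG2 cells expressing hCAR and a CYP2B6 promoter (2.2 kb) luciferase construct; compound titration (15 points) with 50 nM CITCO final, 24 h at 37 C/5% CO2; luminescence via ONE-Glo after 30 min at room temperature.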

Each structure is given as a SMILES string. “And” between values parts separate entries of the source, which are not always exact repeats. Equal entries are not always repeated. A number with no mark means an inactive call. Results filed as inconclusive are left out. The source made the active and inactive calls. Unless noted, calls follow the shape of the dose curve; as a rule, active = well fitted curve in the direction sought with a large enough effect in the repeat runs; inconclusive = weak or mixed curves; inactive = no such curve, though single readings can be large; an effect the other way counts as inactive or inconclusive.
% is scaled to controls: 0 for no effect and ±100 for the full control effect.

Sequence of Nuclear receptor subfamily 1 group I member 3 (Homo sapiens) (Q14994 whole entry, looked up): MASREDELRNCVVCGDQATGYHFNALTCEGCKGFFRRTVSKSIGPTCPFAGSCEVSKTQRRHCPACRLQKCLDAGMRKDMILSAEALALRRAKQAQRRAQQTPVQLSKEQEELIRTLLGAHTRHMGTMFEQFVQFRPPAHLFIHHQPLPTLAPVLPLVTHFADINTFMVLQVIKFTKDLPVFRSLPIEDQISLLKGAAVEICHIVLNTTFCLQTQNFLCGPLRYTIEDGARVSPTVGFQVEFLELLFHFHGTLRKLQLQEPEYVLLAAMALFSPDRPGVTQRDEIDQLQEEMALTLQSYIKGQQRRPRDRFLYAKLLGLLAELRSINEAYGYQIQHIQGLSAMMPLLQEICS

On to `COCC(=O)O`, for which the Potency entry in assay [1], in assay [2], in [3], in assay [4], in assay [5] and in assay [6] was “inactive” in each case. In addition, the Potency entry in assay [7], in assay [8], in assay [9], in assay [10] and in assay [11] was “inactive” throughout.
Regarding `C/C=C(C)/C=C/C=C(C)C`, the Potency entry in [1], in assay [2], in [3], in [4], in assay [12] and in [5] was “inactive” throughout. The Potency result in assay [7], in [8], in assay [9], in assay [10], in assay [11] and in [13] was “inactive” each time.
Consider `NS(=O)(=O)c1cc2c(cc1Cl)NC=NS2(=O)=O`, for which the Potency entry in [1], in assay [2], in assay [3], in assay [4], in assay [5] and in assay [6] was “inactive” in each case. For the same compound, the Potency entry in [7], in assay [8], in [10], in assay [11] and in assay [13] was “inactive” in each case.
`Cc1ccc(C)c(C)c1`: the Potency result in assay [1], in [2], in assay [3], in assay [4], in assay [12] and in [5] was “inactive” in each case. The Potency entry in [6], in [7], in assay [8], in assay [9], in assay [10] and in assay [11] was “inactive” each time. Besides, the Potency result in [13] is “inactive”.
Take `OC[C@@H](O)[C@H](O)[C@H](O)[C@@H](O)CO`: the Potency result in assay [1], in [2], in [3], in assay [4], in [5] and in [14] was “inactive” throughout. Further, the Potency result in assay [15], in assay [6], in assay [7], in assay [8], in [17] and in [10] was “inactive” each time. The Potency entry in assay [11] and in [13] was “inactive” throughout. In addition, the result in assay [16] was inactive. In addition, the activity change, positive = activation in assay [18] is 4.66% and 4.1%.
For `O=C(Oc1ccccc1)c1ccc(O)cc1`, the Potency entry in assay [1], in [3], in assay [4], in assay [5], in assay [6] and in [7] was “inactive” in each case. Moreover, the Potency result in assay [8], in [10], in assay [11] and in [13] was “inactive” in each case. In addition, the Potency in assay [2] is 35.8 µM (active) and 35.6 µM (active). In [16], the compound was called inactive.
With `CC1=CC[C@H]2C[C@@H]1C2(C)C`, the Potency entry in [1], in assay [2], in [3], in assay [4], in [5] and in [6] was “inactive” throughout. Also, the Potency entry in assay [7], in [8], in assay [9], in assay [10], in assay [11] and in assay [13] was “inactive” throughout.
`CCOC(=O)C1OC1c1ccccc1` (centres undefined): the Potency entry in [1], in [2], in assay [3], in assay [19], in [12] and in [5] was “inactive” each time. Further, the Potency result in [7], in assay [8], in assay [9], in [10] and in assay [13] was “inactive” in each case. The compound was called inactive in [16].
